“And” between values parts separate entries of the source, which are not always exact repeats. Equal values may be shown once. A number with no mark means an inactive call. The source made the active and inactive calls. Cut-off read from the data, not from the text of the source: active = remaining activity below about 50%; inactive = the rest.
target: Phospholipase D2 (Homo sapiens) (UniProt O14939); experiment: cellular phospholipase D2 activity inhibition – cell-based, HEK293, single concentration (AID 602143); settings: HEK293 cellular PLD2 activity, percent of control; active compounds read low;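 note: tested at 200 nM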
Sequence (O14939 whole entry, looked up): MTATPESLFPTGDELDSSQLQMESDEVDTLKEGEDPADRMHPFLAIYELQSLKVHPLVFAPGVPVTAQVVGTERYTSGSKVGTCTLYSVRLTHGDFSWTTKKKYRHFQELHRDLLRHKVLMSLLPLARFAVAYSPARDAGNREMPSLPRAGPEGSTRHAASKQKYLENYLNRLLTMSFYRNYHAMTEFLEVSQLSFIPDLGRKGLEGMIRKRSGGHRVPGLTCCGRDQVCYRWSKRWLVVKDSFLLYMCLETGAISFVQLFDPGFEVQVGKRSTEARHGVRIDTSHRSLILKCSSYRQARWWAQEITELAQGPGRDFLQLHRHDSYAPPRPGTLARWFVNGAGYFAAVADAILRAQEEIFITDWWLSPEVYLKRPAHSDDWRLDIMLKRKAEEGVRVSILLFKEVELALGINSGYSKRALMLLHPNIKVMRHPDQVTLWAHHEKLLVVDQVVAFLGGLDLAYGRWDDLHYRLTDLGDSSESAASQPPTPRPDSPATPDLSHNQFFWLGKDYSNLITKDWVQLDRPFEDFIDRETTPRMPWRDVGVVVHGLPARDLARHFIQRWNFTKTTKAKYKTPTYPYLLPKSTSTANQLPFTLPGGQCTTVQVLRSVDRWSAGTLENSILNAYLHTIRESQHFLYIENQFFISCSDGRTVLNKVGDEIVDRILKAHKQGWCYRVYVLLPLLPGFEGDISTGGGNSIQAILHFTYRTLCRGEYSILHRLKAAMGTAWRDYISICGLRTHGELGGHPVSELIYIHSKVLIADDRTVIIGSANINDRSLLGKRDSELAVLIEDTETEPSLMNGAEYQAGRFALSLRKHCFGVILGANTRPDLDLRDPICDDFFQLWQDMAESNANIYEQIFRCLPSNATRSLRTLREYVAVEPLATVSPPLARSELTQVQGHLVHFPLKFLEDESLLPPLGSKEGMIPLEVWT
Sequence (O14939 whole entry, looked up): as above

**Q.** `O=C(NCCCCCCN1CCC2(CC1)C(=O)NCN2c1ccccc1)c1ccc2ccccc2c1` was tested. Which remaining activity did it give?
**A.** 133%

**Q.** `CC(C)[C@@H](CN1CCC2(CC1)C(=O)NCN2c1ccccc1)NC(=O)c1ccc(Cl)cc1` was tested. Which remaining activity did it give?
**A.** 59.4%

**Q.** `O=C(NCCN1CCC2(CC1)C(=O)NCN2c1cccc(F)c1)c1ccc(-c2ccccc2)cc1` was tested. Which remaining activity did it give?
**A.** 101%

**Q.** Which remaining activity does the source give for `O=C(C1C[C@H]1c1ccccc1)N1CC(N2CCC(n3c(=O)[nH]c4ccccc43)CC2)C1` (stereo not given in full) here?
**A.** 87.7%

**Q.** For `C[C@@H](CN1CCC2(CC1)C(=O)NCN2c1ccccc1)NC(=O)[C@@H]1C[C@H]1c1ccccc1`, which remaining activity is on record?
**A.** 75.9%

**Q.** `O=C(NCCN1CCC2(CC1)C(=O)NCN2c1cccc(F)c1)c1cnc2ccccc2c1` was tested. Which remaining activity did it give?
**A.** 5.53% (active)

**Q.** With `O=C(C#Cc1ccccc1)NCCN1CCC2(CC1)C(=O)NCN2c1ccccc1` as the compound, how does the remaining activity read?
**A.** 47.9% (active)

**Q.** With `C[C@@H](CN1CCC2(CC1)C(=O)NCN2c1ccc(F)c(F)c1)NC(=O)c1ccc(F)cc1` as the compound, how does the remaining activity read?
**A.** 23.6% (active)

**Q.** Which remaining activity does the source give for `O=C(NCCN1CCC2(CC1)C(=O)NCN2c1ccc(Br)cc1)c1ccc(F)cc1` here?
**A.** 73.2%

**Q.** `O=C(NCCN1CCC2(CC1)C(=O)NCN2c1ccccc1)c1cnc2ccccc2n1` was tested. Which remaining activity did it give?
**A.** 101%

**Q.** `Nc1cccc(Cl)c1C(=O)NCCN1CCC2(CC1)C(=O)NCN2c1ccccc1` was tested. Which remaining activity did it give?
**A.** 100%

**Q.** With `CC(C)[C@@H](CN1CCC2(CC1)C(=O)NCN2c1ccccc1)NC(=O)c1ccc(F)cc1` as the compound, how does the remaining activity read?
**A.** 74.9%

**Q.** How did the remaining activity turn out when `O=C(NCCN1CCC2(CC1)C(=O)NCN2c1cccc(Cl)c1)c1ccc2ccccc2c1` was run?
**A.** 72%

**Q.** Which remaining activity does the source give for `O=C(NCCN1CCC2(CC1)C(=O)NCN2c1ccccc1)c1cnco1` here?
**A.** 80.4%

**Q.** With `O=C(NCCN1CCC2(CC1)C(=O)NCN2c1ccccc1)c1ccc(F)cc1O` as the compound, how does the remaining activity read?
**A.** 82.6%

**Q.** `O=C1c2ccccc2C(=O)N1CCCN1CCC2(CC1)C(=O)NCN2c1ccccc1` was tested. Which remaining activity did it give?
**A.** 81%

**Q.** `O=C(c1cnc2ccccc2c1)N1CC(N2CCC(n3c(=O)[nH]c4cc(Br)ccc43)CC2)C1` was tested. Which remaining activity did it give?
**A.** 99.7%

**Q.** For `O=C(NCCN1CCC2(CC1)C(=O)NCN2c1ccccc1)c1ccncn1`, which remaining activity is on record?
**A.** 93.7%

**Q.** With `CCCCOc1ccc(C(=O)NCCN2CCC3(CC2)C(=O)NCN3c2cccc(F)c2)cc1` as the compound, how does the remaining activity read?
**A.** 95.2%

**Q.** How did the remaining activity turn out when `O=C(NCCN1CCC2(CC1)C(=O)NCN2c1ccc(F)c(F)c1)c1ccc(Cl)cc1` was run?
**A.** 55.3%

**Q.** `Cc1ccccc1C(=O)N(CCN1CCC2(CC1)C(=O)NCN2c1cccc(F)c1)C(=O)c1ccccc1C` was tested. Which remaining activity did it give?
**A.** 106%

**Q.** With `O=C(C1CC1c1ccccc1)N1CC(N2CCC3(CC2)C(=O)NCN3c2ccccc2)C1` (stereo not given) as the compound, how does the remaining activity read?
**A.** 82.9%

**Q.** With `O=C(NCCN1CCC2(CC1)C(=O)NCN2c1cccc(F)c1)c1ccc2c(c1)C(=O)OC2=O` as the compound, how does the remaining activity read?
**A.** 66.5%

**Q.** How did the remaining activity turn out when `O=C(NCCN1CCC2(CC1)C(=O)NCN2c1ccccc1)c1cc2cccnc2s1` was run?
**A.** 79.2%

**Q.** For `O=C(c1ccc(F)c(F)c1)N1CCC[C@@H]1CN1CCC2(CC1)C(=O)NCN2c1ccccc1`, which remaining activity is on record?
**A.** 124%

**Q.** With `O=C(CCCl)NCCN1CCC2(CC1)C(=O)NCN2c1cccc(F)c1` as the compound, how does the remaining activity read?
**A.** 87.1%

**Q.** Which remaining activity does the source give for `O=C(NCCN1CCC2(CC1)C(=O)NCN2c1ccc(Cl)cc1)c1cnc2ccccc2c1` here?
**A.** 29.7% (active)

**Q.** `C[C@@H](CN1CCC2(CC1)C(=O)NCN2c1ccc(F)c(F)c1)NC(=O)c1ccc2ccccc2c1` was tested. Which remaining activity did it give?
**A.** 51.2%

**Q.** Which remaining activity does the source give for `O=C1NCN(c2ccccc2)C12CCN(CCN1CCCC1)CC2` here?
**A.** 84.9%

**Q.** `O=C(NCCCN1CCC2(CC1)C(=O)NCN2c1ccccc1)c1cnc2ccccc2c1` was tested. Which remaining activity did it give?
**A.** 96.4%

**Q.** `O=C(NCCN1CCC2(CC1)C(=O)NCN2c1ccccc1)C1CCc2ccccc2C1` (stereo not given) was tested. Which remaining activity did it give?
**A.** 50.3% and 75.3%

**Q.** With `O=C(NCCN1CCC2(CC1)C(=O)NCN2c1ccc(Br)cc1)c1cc2cc(F)ccc2[nH]1` as the compound, how does the remaining activity read?
**A.** 23.7% (active)

**Q.** How did the remaining activity turn out when `CCCCCC(=O)NCCN1CCC2(CC1)C(=O)NCN2c1cccc(F)c1` was run?
**A.** 80.7%

**Q.** How did the remaining activity turn out when `C[C@@H](CN1CCC2(CC1)C(=O)NCN2c1ccc(F)c(F)c1)NC(=O)c1cc2cc(F)ccc2[nH]1` was run?
**A.** 4.81% (active)

**Q.** Which remaining activity does the source give for `O=C(c1ccc(F)c(F)c1)N(CCN1CCC2(CC1)C(=O)NCN2c1cccc(F)c1)C(=O)c1ccc(F)c(F)c1` here?
**A.** 106%

From PubChem BioAssay AID602143 (Vanderbilt Specialized Chemistry Center, 2011)
